Among the data in PubChem BioAssay (NCATS) are Potency and outcome values, retold here.

SMILES strings stand for the structures. Results filed as inconclusive are left out. Active and inactive are the calls of the source. Calls come from the whole dose curve; as a rule, active = well fitted curve in the direction sought with a large enough effect; inconclusive = small, poorly fitted or top-dose-only effect, or another doubt; inactive = no such curve, though single readings can be large; an effect the other way counts as inactive or inconclusive.

Experiment [1] addresses Phospholipid hydroperoxide glutathione peroxidase GPX4 (Homo sapiens) (UniProt P36969). In words: Primary qHTS Assay for Inhibitors of Recombinant Selenoprotein Glutathione Peroxidase 4 (GPX4) (AID 1845192). Note: nearly all actives have a fitted effect of over 65% in size. The gist of the method:
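NADPH consumption, followed by fluorescence at 340/450 nm between 0 and 15 min, reports GPX4 activity via coupled glutathione reductase (100 nM). Enzyme 200 nM was pre-exposed to compound 30 min; 0.5 mM cumene hydroperoxide and 1 mM GSH served as substrates.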

The target of experiment [2] is Luciferin 4-monooxygenase (Photinus pyralis) (UniProt P08659). Briefly: Primary firefly luciferase (FLuc) qHTS assay for identification of artifact compounds. (AID 1845220). Note: nearly all actives have a fitted effect of over 60% in size. The gist of the method: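 Cell-free, 1536-well qHTS. Buffer pH 7.6 with 0.01% Tween-20 and 0.05% BSA; 10 uM D-luciferin, 10 uM ATP; 10 nM P. pyralis luciferase; luminescence after 5 min.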
On the technique in general: Quantitative high-throughput screening tests each substance at several concentrations.

The nature of experiment [3]: Primary fluorescence-based thiol-reactive (MSTI) qHTS assay for identification of artifact compounds. (AID 1845221). Note: nearly all actives have a fitted effect of over 65% in size. Note: potency is the fitted concentration of half-maximal effect. The gist of the method: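 MSTI probe at 4 uM final in 2% DMSO/PBS pH 7.4; compounds, 1 h at room temperature in dark. Fluorescence Ex/Em 525/598 nm, normalised to Acetyl-MSTI and MSTI, fitted to 4-parameter Hill.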
The subject of experiment [4] is Nanoluciferase (engineered Oplophorus gracilirostris luciferase). Briefly: Primary Nanoluciferase (NLuc) qHTS assay for identification of artifact compounds. (AID 1845222). Note: series mostly up to about 54 µM. The gist of the method:
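Compounds are pinned into diluted (1:55) conditioned medium of NLuc-expressing S16 cells and held 15 min at room temperature protected from light. Nano-Glo substrate follows, and luminescence is read 5 min later.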

Experiment [5] in a line: Primary redox qHTS assay for identification of artifact compounds. (AID 1845223). The gist of the method:
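Amplex Red (25 uM) and HRP (250 mU/mL) in HBSS, with compounds for 15 min, then 250 uM DTT for 30 min, room temperature, dark. Fluorescence 525/598 nm read; normalized to DMSO and 10 uM DA3003; Hill fit.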

Experiment [6] is described as follows: Quantitative High-Throughput drug screen in 47 multiple myeloma cell lines against the NCATS MIPE library collection: FR4_PLB cell viability assay (AID 1918924; note: nearly all actives have a fitted effect of over 35% in size; note: potency is the fitted concentration of half-maximal effect). The gist of the method: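 Primary qHTS used for cherry-picking: cells at 500/well, library compounds for 48 h (37C, 5% CO2), luminescent ATP assay.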
A short description of experiment [7]: Quantitative High-Throughput drug screen in 47 multiple myeloma cell lines against the NCATS MIPE library collection: Delta47_JCRB cell viability assay (AID 1918925; note: potency is the fitted concentration of half-maximal effect; nearly all actives have a fitted effect of over 45% in size). The gist of the method:
(§1)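 qHTS of the MIPE 4.0 collection: 500 myeloma cells/well, 48 h drug exposure at 37C in 5% CO2, then CellTiter-Glo for 5 min at room temperature before luminescence reading.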

Experiment [8] can be described thus: Quantitative High-Throughput drug screen in 47 multiple myeloma cell lines against the NCATS MIPE library collection: EJM_DSMZ cell viability assay (AID 1918926; note: nearly all actives have a fitted effect of over 30% in size; note: potency is the fitted concentration of half-maximal effect). The gist of the method:
as §1

The nature of experiment [9]: Quantitative High-Throughput drug screen in 47 multiple myeloma cell lines against the NCATS MIPE library collection: AMO1_DSMZ cell viability assay (AID 1918927; note: nearly all actives have a fitted effect of over 30% in size; note: potency is the fitted concentration of half-maximal effect). The gist of the method: as §1
Experiment [10] is described as follows: Quantitative High-Throughput drug screen in 47 multiple myeloma cell lines against the NCATS MIPE library collection: ARP1_JJKsccF8 cell viability assay (AID 1918928; note: nearly all actives have a fitted effect of over 40% in size; note: potency is the fitted concentration of half-maximal effect). The gist of the method: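 Here, 48 h treatment with MIPE 4.0 agents at 37 °C preceded an ATP luminescence read. Plating density was 500 cells per well.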

Chain of Phospholipid hydroperoxide glutathione peroxidase GPX4 (Homo sapiens) (P36969 whole entry, looked up): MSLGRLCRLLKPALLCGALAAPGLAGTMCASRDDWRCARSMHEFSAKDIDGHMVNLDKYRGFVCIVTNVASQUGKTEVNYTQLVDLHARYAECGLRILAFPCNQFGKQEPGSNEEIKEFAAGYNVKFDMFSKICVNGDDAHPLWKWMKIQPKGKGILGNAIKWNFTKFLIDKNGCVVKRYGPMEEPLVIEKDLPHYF

In the case of `O=C(NCc1ccccc1)c1csc(Nc2ccncn2)n1`, the Potency entry in experiment [1], in experiment [2], in [3] and in [4] was “inactive” throughout. For the same compound, in experiment [5], the compound was called inactive. The Potency is 14.8 µM (active) in experiment [6], 14.8 µM (active) in experiment [7], 18.7 µM (active) in experiment [8] and 9.35 µM (active) in experiment [9].

Consider `CC(=O)N(C)C1(c2ccccc2)CCN(CCC[C@]2(c3ccc(Cl)c(Cl)c3)CCCN(C(=O)c3ccccc3)C2)CC1`, for which the Potency result in experiment [1], in experiment [2], in experiment [3] and in [4] was “inactive” throughout. Also, the compound was called inactive in [5]. In addition, the Potency in experiment [7] was 10.5 µM (active); in experiment [8], 20.9 µM (active); in [9], 10.5 µM (active).

With `Cc1ccccc1C(C(=O)NC1CCCCC1)N(C(=O)Cn1ccnc1C)c1cccc(F)c1` (stereo not given), the Potency entry in [1], in [2], in experiment [3], in experiment [4] and in experiment [10] was “inactive” throughout. In experiment [5], the outcome was inactive. For the same compound, the Potency in [7] is 11.8 µM (active).

Take `CC(C)C(=O)Oc1ccc(CO)cc1[C@H](CCN(C(C)C)C(C)C)c1ccccc1`: the Potency entry in experiment [1], in experiment [2], in experiment [3], in [4], in experiment [8] and in experiment [9] was “inactive” in each case. Besides, the Potency result in experiment [10] is “inactive”. Besides, the outcome in [5] was inactive.

Regarding `CC(C)n1nc(-c2ccc3oc(N)nc3c2)c2c(N)ncnc21`, the Potency result in experiment [1], in [2], in experiment [3] and in experiment [4] was “inactive” each time. Moreover, the compound was called inactive in experiment [5]. For the same compound, the Potency in experiment [7] was 0.0059 µM (active).

In the case of `CCOc1ccc(Nc2nc(-c3c(C)nc4ccccn34)cs2)cc1`, the Potency entry in experiment [1], in [2] and in [4] was “inactive” each time. The values for the Potency in [3], in [9] and in experiment [10] were 2.67 µM (active), 0.001 µM (active) and 3 nM (active), respectively. In addition, the compound was classed as inactive in experiment [5].

For the compound `COc1ccc(Cc2ccc(NC(N)=O)cc2)cc1-c1cccc(Cl)c1`, the Potency entry in experiment [1], in [2], in experiment [3], in [4], in experiment [6] and in [8] was “inactive” in each case. The Potency entry in experiment [10] is “inactive”. The outcome in [5] was inactive.

For the compound `CN1CCN(CCOc2cc(OC3CCOCC3)c3c(Nc4c(Cl)ccc5c4OCO5)ncnc3c2)CC1`, the Potency entry in experiment [1], in experiment [2], in experiment [3] and in experiment [4] was “inactive” each time. In addition, the Potency is 18.7 µM (active) in experiment [6], 23.5 µM (active) in [7] and 18.7 µM (active) in experiment [9].
